Several values for one entry are separate records, joined by “and”; a condition that tells them apart may be missing. Equal values may be shown once. Results filed as inconclusive are left out. Where a structure was tested more than once in an assay, its records may differ in their call. Activity calls are given as the source filed them. The call rests on the fitted dose curve.

The values that follow come from PubChem BioAssay (Tox21).
On the % scale 0 is the no-effect control and ±100 the full control effect; potency means the concentration at half of the fitted maximal effect.

This assay in a line: Nuclear factor erythroid 2-related factor 2/antioxidant responsive element (Nrf2/ARE) small molecule agonists: luciferase reporter gene qHTS assay in human keratinocytes (AID 1919969). Further: nearly all actives have a fitted effect of over 35% in size. To be noted: KeratinoSens HaCaT ARE-luciferase, luminescence, 24 h; series mostly up to 92.4 µM; activity, positive = activation: at the top concentration. An excerpt:
National Center for Advancing Translational Sciences [NCATS]
Division of Preclinical Innovation [DPI]
U.S. Environmental Protection Agency [EPA]
National Institutes of Environmental Health Sciences [NIEHS]
National Toxicology Program [NTP]
U.S. Food and Drug Administration [FDA]
Oxidative stress has been implicated in the pathogenesis of a variety of diseases ranging from cancer to neurodegeneration. The antioxidant response element (ARE) signaling pathway plays an important role in the amelioration of oxidative stress. The KeratinoSens (Givaudan, Switzerland) is an in vitro test method which quantifies luciferase induction as a measure of activation of Keap1-Nrf2-antioxidationt/electrophile response element (ARE) dependant pathway in HaCaT human keratinocytes stably transfected with a selectable plasmid. The KeratinoSens assay is a cell-based assay with a reporter cell line to detect potential skin sensitizers by their ability to induce the Nrf2/ARE-response. The activation of the report gene under culture conditions can be detected by ONE-Glo Luciferase Assay System (Promega, Madison, WI). This cell line has been used to screen the Tox21 10K compound library to identify agonists that induce oxidative stress. The cytotoxicity of the Tox21 compound library against the KS-ARE cell line was tested in parallel by measuring the cell viability using CellTiter- Fluor assay system (Promega, Madison, WI) in the same wells.
HaCaT derived cell line KeratinoSens were dispensed at 1,500 cells/5uL/well in 1536-well white wall/solid bottom plates using a Multidrop Combi (ThermoFisher Scientific, Waltham, MA) dispenser. After the assay plates were incubated at 37 C/5% CO2 for 5 h, 23 nL of compounds dissolved in DMSO, positive controls or DMSO only was transferred to the assay plate by a pintool workstation (Kalypsys, San Diego, CA). The plates were incubated at 37 C/5% CO2 for 23 h, followed by addition of 1uL/well of CellTiter-Fluor reagent into the assay plates using a Flying Reagent Dispenser (Aurora Discovery, San Diego, CA) for cell viability readout that measures cytotoxicity. After 1 h incubation at 37 C/5% CO2 the fluorescence intensity was measured using a ViewLux (PerkinElmer, Shelton, CT) plate reader. Then 4uL/well of One-Glo were added using a Flying Reagent Dispenser. After the plates were incubated at room temperature for 30 min, the luminescence intensity in the assay plates was measured using ViewLux plate reader.
For orientation: A reporter such as luciferase makes a cellular process visible.
Turning to `CC(C)(C)c1ccc(CCC=O)cc1`, the “activity, positive = activation” value was -17.8% (inactive). The same measure, in the same setting: then `CCCCOC(=O)C(C)OC(=O)CCC` (stereo not given), with -2.17% (inactive).

Take `CC1=CC[C@@H]2C[C@H]1C2(C)C`: the activity, positive = activation is -20.3% [at 19 µM] (inactive). On the same count and under the same terms, then `CC(C)(c1cc(Br)c(O)c(Br)c1)c1cc(Br)c(O)c(Br)c1`, with -42.8% (inactive); and `CC1(C)C2=CCCC(C)(C)[C@]23CC[C@H]1C3`, with -1.82% (inactive); and `COCCOCCOCCOCCOCCO`, with -0.695% (inactive). The same measure, in the same setting: then `O=S(=O)(O)c1ccccc1O`, with 1.06% (inactive); and `CCCC(C)CO` (stereo not given), with 1.53% (inactive). On the same count and under the same terms, then `CC(C)(C)OCC1CO1` (stereo not given), with 0.483% (inactive); and `CC(=O)NC(Cc1ccccc1)C(=O)O` (stereo not given), with 5.55% [at 42.5 µM] (inactive); and `COC(CC(C)CCCC(C)(C)O)OC` (stereo not given), with 4.2% (inactive). For the compound `C/C=C/CO`, the “activity, positive = activation” value is 8.01% (inactive).

With `c1ccc(CCCc2ccncc2)cc1`, the Potency is 48.6 µM (active).

`CC(C)(C)c1ccc(S)cc1`: the Potency was 48.6 µM (active). For `C=CCCCCCCCCCCCCCCCC`, the activity, positive = activation was 1.31% [at 8.39 µM] (inactive).

For `O=C(O)/C=C/c1ccccc1`, the “activity, positive = activation” value is 0.931% (inactive).

In the case of `CC(C)(Oc1ccc(CCNC(=O)c2ccc(Cl)cc2)cc1)C(=O)O`, the Potency result was “inactive”. In the case of `C[C@@H]1CCC[C@H](C)N1`, the “activity, positive = activation” value is -6.43% [at 42.5 µM] (inactive). On the same count and under the same terms, then `CCCCCCCCCCCC[N+](C)(C)CCCS(=O)(=O)[O-]`, with -5.67% (inactive); and `O=C(O)c1ccccc1OP(=O)(O)O`, with 12.7% [at 42.5 µM] (inactive); and `O=CC1CC1`, with -2.69% (inactive). On the same count and under the same terms, then `CNC1(C)C2CCC(C2)C1(C)C` (stereo not given), with -1.3% [at 42.5 µM] (inactive); and `O=C(C(=O)c1ccccc1)c1ccccc1`, with -9.85% (inactive); and `O=Cc1cccc([N+](=O)[O-])c1`, with -1.19% (inactive). Still for that read-out and setting: then `CN(C)CCCNCCCN`, with -1.06% (inactive); and `CO[Si](CCCNCCNCCN)(OC)OC`, with 7.36% (inactive); and `O=C(O)c1cc(=O)[nH]c(=O)[nH]1`, with 2.98% (inactive). In the case of `CC/C=C\CCOC(=O)C(C)C`, the “activity, positive = activation” value is -4.65% (inactive). For `CCSC(=O)N(CC(C)C)CC(C)C`, the “activity, positive = activation” value is -5.31% (inactive). Still for that read-out and setting: then `C=COCCOCCOCCOC=C`, with -7.57% (inactive); and `COC(c1ccccc1)(c1ccccc1)[C@H](Oc1nc(C)cc(C)n1)C(=O)O`, with 0.247% [at 42.5 µM] (inactive). The same measure, in the same setting: then `CCCCCCCCCCCCCCCC(=O)NCCO`, with -5.73% [at 42.5 µM] (inactive). For the compound `c1ccc2c(c1)-c1cccc3c1c-2cc1ccccc13`, the Potency is 23.8 µM (active) and 21.7 µM (active).

For `C=C(CC)C(=O)c1ccc(OCC(=O)O)c(Cl)c1Cl`, the Potency is 24.2 µM (active) and 29.8 µM (active).

As to `CC(O)C(C)O` (stereo not given), the “activity, positive = activation” value is -6.64% (inactive).

As to `CO[Si](C)(C)OC`, the “activity, positive = activation” value was -10.3% (inactive). On the same count and under the same terms, then `CNC(=O)NC`, with -3.14% (inactive); and `CCC(C)c1ccccc1` (stereo not given), with 4.81% (inactive).

As to `O=C(Nc1ccc(Cl)cc1)Nc1ccc(Cl)c(Cl)c1`, the Potency was 21.6 µM (active) and inactive. The same measure, in the same setting: then `C=CCCC=C`, with 70.5 µM (active).
